Assay [1] is described as follows: Nuclear factor erythroid 2-related factor 2/antioxidant responsive element (Nrf2/ARE) small molecule agonists: qHTS cell viability counter screen in human keratinocytes (AID 1919968; active means well fitted curve in the direction sought with a large enough effect in the repeat runs; an effect the other way counts as inactive or inconclusive; further: nearly all actives have a fitted effect of over 55% in size). An outline of the steps: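 Viability counter-screen: KeratinoSens reporter cells, DMSO-delivered compounds, 23 h at 37 C, CellTiter-Fluor fluorescence.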
Assay [2] can be described thus: G protein-coupled receptor (GPCR) small molecule agonists, calcium flux assay: HEK293 wild type cell line counter screen (AID 1920065). An outline of the steps:
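In this agonist-mode screen, ATP is the positive control and DMSO the vehicle. Cells grow 18 h before a 1 h dye incubation at 37 C; signal is taken at Ex/Em 480/540 over 3 min.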

Assay [3] is described as follows: p53 small molecule agonists, cell-based qHTS assay with rat liver microsomes (AID 1963578). The procedure, abridged:
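Cells carrying a p53 response element–beta-lactamase reporter were plated and rested 5 h, then dosed with compound in DMSO plus rat liver microsomes and NADPH, each at 0.5 mg/mL final. After 16 h at 37 C, LiveBLAzer substrate was added for 2 h.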
A general note: qHTS replaces the single test concentration by a dilution series.

The nature of assay [4]: p53 small molecule agonists, cell-based qHTS assay with rat liver microsomes: qHTS cell viability counter screen (AID 1963580). Further: nearly all actives have a fitted effect of over 45% in size. An outline of the steps: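 Viability is assessed in parallel with the p53 reporter read: HCT-116 p53RE-bla cells receive compounds plus rat microsomes and NADPH (0.5 mg/mL final apiece), incubate 16 h at 37 C, and then CellTiter-Glo luminescence is recorded.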

Assay [5] is described as follows: p53 small molecule agonists, cell-based qHTS assay: qHTS cell viability counter screen (AID 1963581). Further: nearly all actives have a fitted effect of over 45% in size. The procedure, abridged: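 Compounds are pinned onto HCT-116 p53RE-bla cells and left 16 h at 37 C. Following the reporter FRET read, ATP is quantified by CellTiter-Glo luminescence after 30 min at room temperature.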
Assay [6] in a line: p53 small molecule agonists, cell-based qHTS assay (AID 1963582; active means well fitted activation curve with a large enough effect in the signal ratio in the repeat runs, not every such curve was filed as active; the % refers to the signal ratio). The procedure, abridged:
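Agonist activity was scored from beta-lactamase FRET fluorescence in p53RE-bla cells treated 16 h at 37 C with compounds in DMSO, substrate incubation being 2 h at room temperature.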

Assay [7] addresses 5-hydroxytryptamine receptor 2A (Homo sapiens) (UniProt P28223). The experiment in a line: 5-hydroxytryptamine receptor 2A (HTR2A) small molecule antagonists, cell-based qHTS assay (AID 1963586). Further: nearly all actives have a fitted effect of over 45% in size. The procedure, abridged:
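Antagonist-mode intracellular calcium assay: DOI (4 nM) added after 5 min compound pre-incubation at room temperature to dye-loaded HTR2A-CHO cells. Fluorescence followed for 3 min, sampled every second.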

The target is the same in assay [8]. The experiment in a line: 5-hydroxytryptamine receptor 2A (HTR2A) small molecule agonists, cell-based qHTS assay (AID 1963587). Further: nearly all actives have a fitted effect of over 30% in size. An outline of the steps: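 CHO cells stably expressing human HTR2A, plated 18 h, loaded with calcium dye 1 h at 37 C. Agonist mode: compounds added and intracellular calcium fluorescence recorded kinetically for 2 min at 1 sec intervals.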

Assay [9] addresses Muscarinic acetylcholine receptor M1 (Homo sapiens) (UniProt P11229). Nature of the assay: Cholinergic receptor muscarinic 1 (CHRM1) small molecule antagonists, cell-based qHTS assay (AID 1963588). Further: nearly all actives have a fitted effect of over 40% in size. The procedure, abridged:
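CHRM1-CHO calcium-flux assay, antagonist mode. Cells were seeded 18 h, dye-loaded 1 h at 37 C and given compound for 5 min at RT, then acetylcholine was added at 50nM. FDSS fluorescence was read 3 min; 15 concentrations, three runs.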

For assay [10] the target is unchanged. Nature of the assay: Cholinergic receptor muscarinic 1 (CHRM1) small molecule agonists, cell-based qHTS assay (AID 1963589). Further: nearly all actives have a fitted effect of over 35% in size. Further: potency means the concentration at half of the fitted maximal effect. An outline of the steps: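 Stable CHRM1-CHO cells (human receptor) were incubated 18 h, dye-loaded for 1 h at 37 C and exposed to test compounds for agonist activity, with calcium-dependent fluorescence followed kinetically.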
Assay [11] can be described thus: cAMP Responsive Elements (CRE) small molecule agonists, cell-based qHTS assay (AID 1963590). An outline of the steps: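 FRET-based beta-lactamase readout (LiveBLAzer B/G, 2 h RT) quantified CRE activation in HEK 293T CRE-bla cells after 3 h treatment with DMSO-dissolved compounds.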
Assay [12] deals with Beta-2 adrenergic receptor (Homo sapiens) (UniProt P07550). The experiment in a line: Adrenergic beta2 receptor (ADRB2) small molecule antagonists, cell-based qHTS assay (AID 1963592). Further: series mostly up to about 92 µM; nearly all actives have a fitted effect of over 50% in size. An outline of the steps: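 Cells (CHO, stable ADRB2 overexpression) incubated 18-20hr at 37C; compounds added from DMSO; agonist mix (1nM isoproterenol, 100uM IBMX, 25uM Ro-20-1724) added; 0.5hr RT; d2-cAMP and anti-cAMP-cryptate added; 1hr RT; 665/615 nm read.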
Sequence of Beta-2 adrenergic receptor (Homo sapiens) (P07550 whole entry, looked up): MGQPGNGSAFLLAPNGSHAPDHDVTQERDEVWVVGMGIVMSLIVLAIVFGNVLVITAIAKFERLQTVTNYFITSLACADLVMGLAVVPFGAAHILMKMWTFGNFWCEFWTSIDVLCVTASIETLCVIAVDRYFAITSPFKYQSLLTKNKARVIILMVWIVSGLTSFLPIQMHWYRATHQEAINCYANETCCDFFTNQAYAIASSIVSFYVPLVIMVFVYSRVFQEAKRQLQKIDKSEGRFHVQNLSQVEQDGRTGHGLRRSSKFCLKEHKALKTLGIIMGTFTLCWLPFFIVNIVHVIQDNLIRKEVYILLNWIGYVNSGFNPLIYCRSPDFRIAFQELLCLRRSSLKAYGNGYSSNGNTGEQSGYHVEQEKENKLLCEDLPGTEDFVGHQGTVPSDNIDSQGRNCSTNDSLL

The target is the same in assay [13]. The experiment in a line: Adrenergic beta2 receptor (ADRB2) small molecule agonists, cell-based qHTS assay (AID 1963593).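 Further: CHO cells stably overexpressing human ADRB2.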 The procedure, abridged: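 CHO cells stably over-expressing ADRB2 were plated overnight at 37C, then dosed with compounds plus a stimulation mix containing 100uM IBMX and 25uM Ro-20-1724 for 0.5hr at room temperature. cAMP was measured by HTRF competition, 1hr.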

In assay [14] the target is D(2) dopamine receptor (Homo sapiens) (UniProt P14416). The experiment in a line: Dopamine D2 receptor (DRD2) small molecule agonists, cell-based qHTS assay (AID 1963594). Further: nearly all actives have a fitted effect of over 35% in size. The procedure, abridged:
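HEK293 cells stably expressing human DRD2, pre-treated with PDE inhibitor Ro20-1724 (0.1 mM final) and compound 10 min at room temperature, then stimulated with NKH477 (200nM […]) for 30 min. cAMP read by HTRF (665/620 nm).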

Assay [15] shares this target. The experiment in a line: Dopamine D2 receptor (DRD2) small molecule antagonists, cell-based qHTS assay (AID 1963595; active means well fitted inhibition curve with a large enough effect in the signal ratio in the repeat runs, with a control signal flat; the % refers to the signal ratio). The procedure, abridged: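 HTRF cAMP read-out at 665 and 620 nm emission (340 nm excitation). Antagonist mode: compounds were tested against 12 nM quinpirole in DRD2-HEK293 cells, with 200 nM NKH477 raising cAMP and 0.1 mM Ro20-1724 blocking its breakdown.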

Assay [16] in a line: p53 small molecule agonists, cell-based qHTS assay with human liver microsomes (AID 1963577). The procedure, abridged: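 Fluorescence of the beta-lactamase reporter in p53RE-bla cells, detected with LiveBLAzer substrate (2 h, room temperature, dark), served as the read-out after 16 h compound exposure at 37 C with human liver microsomes and NADPH, each 0.5 mg/mL final.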
Assay [17] is described as follows: p53 small molecule agonists, cell-based qHTS assay with human liver microsomes: qHTS cell viability counter screen (AID 1963579). Further: nearly all actives have a fitted effect of over 45% in size. An outline of the steps:
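Cytotoxicity counter screen: p53RE-bla, 4,000 cells/well; 5 h settle, 37 C/5% CO2; cpd + HLM 0.5 mg/mL + NADPH 0.5 mg/mL (final); 16 h, 37 C; CellTiter-Glo, 30 min RT, luminescence.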

In assay [18] the target is Gonadotropin-releasing hormone receptor (Homo sapiens) (UniProt P30968). The experiment in a line: Human gonadotropin-releasing hormone receptor (GnRHR) small molecule agonists, calcium flux assay in GnRHR-HEK293 cells (AID 1920063). Further: nearly all actives have a fitted effect of over 35% in size. The procedure, abridged: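 Tox21-format agonist screen using human GnRHR-expressing HEK293 cells and a fluorescent calcium dye; kinetic 3-min fluorescence reading after compound addition, 15-point concentration series run in triplicate.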
Sequence of Gonadotropin-releasing hormone receptor (Homo sapiens) (P30968 whole entry, looked up): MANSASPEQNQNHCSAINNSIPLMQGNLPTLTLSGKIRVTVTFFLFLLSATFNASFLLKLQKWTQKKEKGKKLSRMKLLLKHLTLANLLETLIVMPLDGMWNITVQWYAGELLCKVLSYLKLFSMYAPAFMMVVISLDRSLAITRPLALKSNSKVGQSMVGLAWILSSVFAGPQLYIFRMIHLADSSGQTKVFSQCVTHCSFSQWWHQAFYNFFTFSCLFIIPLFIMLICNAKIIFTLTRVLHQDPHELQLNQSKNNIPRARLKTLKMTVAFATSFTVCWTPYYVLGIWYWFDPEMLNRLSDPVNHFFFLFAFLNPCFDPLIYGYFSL

Assay [19] concerns the target KiSS-1 receptor (Homo sapiens) (UniProt Q969F8). The experiment in a line: Human kisspeptin (KISS1R) small molecule agonists, calcium flux assay in KISS1R-HEK293 cells (AID 1920064; active means well fitted curve in the direction sought with a large enough effect in the repeat runs; an effect the other way counts as inactive or inconclusive). The procedure, abridged: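 Intracellular calcium mobilization in KISS1R-HEK293 cells was recorded by fluorescence (Ex/Em 480/540) for 3 min following compound addition to cells pre-loaded 1 h with calcium dye.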

A short description of assay [20]: cAMP Responsive Elements (CRE) small molecule antagonists, cell-based qHTS assay (AID 1963591; active means well fitted inhibition curve with a large enough effect in the signal ratio in the repeat runs, not every such curve was filed as active; the % refers to the signal ratio). An outline of the steps: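 qHTS in CRE-bla HEK 293T cells: compound in DMSO, then 0.25 uM NKH477 (final), 3 h at 37 °C/5% CO2; beta-lactamase FRET read-out after 2 h substrate incubation.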

Records with an inconclusive call do not appear. A structure can be active in one record and inactive in another. Calls of active or inactive are those of the source. Unless noted, the call rests on the fitted dose curve.

The text below walks through data of PubChem BioAssay (Tox21).

Sequence of KiSS-1 receptor (Homo sapiens) (Q969F8 whole entry, looked up): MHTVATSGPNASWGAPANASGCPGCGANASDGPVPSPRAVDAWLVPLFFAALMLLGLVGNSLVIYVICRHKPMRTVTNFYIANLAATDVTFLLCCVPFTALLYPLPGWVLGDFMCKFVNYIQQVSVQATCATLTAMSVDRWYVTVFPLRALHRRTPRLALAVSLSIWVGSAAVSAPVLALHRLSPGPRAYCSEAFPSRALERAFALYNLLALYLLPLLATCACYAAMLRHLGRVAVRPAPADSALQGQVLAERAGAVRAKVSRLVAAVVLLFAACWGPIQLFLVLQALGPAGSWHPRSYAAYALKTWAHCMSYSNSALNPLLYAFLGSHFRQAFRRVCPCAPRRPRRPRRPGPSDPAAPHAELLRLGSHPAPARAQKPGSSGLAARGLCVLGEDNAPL
Sequence of 5-hydroxytryptamine receptor 2A (Homo sapiens) (P28223 whole entry, looked up): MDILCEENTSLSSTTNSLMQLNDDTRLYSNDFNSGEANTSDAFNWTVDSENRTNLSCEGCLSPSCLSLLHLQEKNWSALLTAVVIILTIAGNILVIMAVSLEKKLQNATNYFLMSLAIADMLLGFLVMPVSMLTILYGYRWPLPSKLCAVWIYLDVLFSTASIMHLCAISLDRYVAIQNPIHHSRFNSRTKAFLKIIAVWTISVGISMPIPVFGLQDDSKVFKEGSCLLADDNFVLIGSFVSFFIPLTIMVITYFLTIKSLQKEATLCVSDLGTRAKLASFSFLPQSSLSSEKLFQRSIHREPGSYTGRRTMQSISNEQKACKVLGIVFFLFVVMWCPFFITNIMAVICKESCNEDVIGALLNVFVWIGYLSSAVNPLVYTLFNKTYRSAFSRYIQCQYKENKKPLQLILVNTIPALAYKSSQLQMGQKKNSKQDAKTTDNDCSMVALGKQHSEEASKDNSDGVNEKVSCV
Sequence of D(2) dopamine receptor (Homo sapiens) (P14416 whole entry, looked up): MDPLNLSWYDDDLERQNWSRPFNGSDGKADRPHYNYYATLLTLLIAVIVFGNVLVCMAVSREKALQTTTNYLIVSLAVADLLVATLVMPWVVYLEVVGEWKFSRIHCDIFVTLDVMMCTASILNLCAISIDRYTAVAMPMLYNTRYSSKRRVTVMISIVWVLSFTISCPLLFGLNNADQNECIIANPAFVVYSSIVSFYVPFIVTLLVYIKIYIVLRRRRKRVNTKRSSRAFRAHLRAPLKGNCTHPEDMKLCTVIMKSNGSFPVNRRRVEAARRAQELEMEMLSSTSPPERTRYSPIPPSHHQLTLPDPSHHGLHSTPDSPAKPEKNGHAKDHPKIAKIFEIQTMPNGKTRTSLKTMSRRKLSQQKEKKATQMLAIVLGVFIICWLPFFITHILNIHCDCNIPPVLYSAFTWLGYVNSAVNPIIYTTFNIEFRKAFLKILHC
Sequence of Muscarinic acetylcholine receptor M1 (Homo sapiens) (P11229 whole entry, looked up): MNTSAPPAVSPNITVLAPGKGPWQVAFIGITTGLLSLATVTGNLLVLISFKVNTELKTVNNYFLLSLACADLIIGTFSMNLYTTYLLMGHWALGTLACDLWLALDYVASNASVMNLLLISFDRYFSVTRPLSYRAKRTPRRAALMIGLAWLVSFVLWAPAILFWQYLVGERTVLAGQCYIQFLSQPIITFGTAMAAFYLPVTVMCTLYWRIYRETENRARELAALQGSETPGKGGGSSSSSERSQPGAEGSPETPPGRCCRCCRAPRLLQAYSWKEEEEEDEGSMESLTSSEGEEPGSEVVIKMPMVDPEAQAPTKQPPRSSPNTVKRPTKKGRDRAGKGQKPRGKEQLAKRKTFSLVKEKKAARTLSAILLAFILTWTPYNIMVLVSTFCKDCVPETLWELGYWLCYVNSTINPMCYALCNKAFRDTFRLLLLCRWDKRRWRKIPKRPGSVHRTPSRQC

`O=c1[nH]c(=O)c2cn[nH]c2[nH]1`: the Potency result in [1], in assay [2], in assay [3], in assay [4], in assay [5] and in assay [6] was “inactive” in each case. For the same compound, the Potency entry in assay [7], in assay [8], in assay [9], in assay [10], in assay [11] and in [12] was “inactive” throughout. Also, the Potency result in assay [13], in assay [14] and in assay [15] was “inactive” each time.

For the compound `CCOc1ccc2c(c1)C(C)=CC(C)(C)N2`, the Potency result in assay [1], in assay [2], in assay [16], in [17], in assay [4] and in assay [6] was “inactive” in each case. The Potency entry in assay [7], in assay [9], in assay [11] and in assay [14] was “inactive” throughout. The Potency in assay [10] is 54.7 µM (active) and inactive.

Take `NS(=O)(=O)c1ccc(NC(=O)CCC(=O)O)cc1`: the Potency entry in assay [1], in assay [18], in assay [19], in [2], in [16] and in assay [3] was “inactive” throughout. The Potency entry in [17], in assay [4], in [5], in assay [6], in assay [7] and in assay [8] was “inactive” in each case. Moreover, the Potency entry in [9], in assay [10], in assay [11], in [20], in assay [13] and in assay [15] was “inactive” each time.

On to `CN(C)CCCNCCC#N`, for which the Potency result in [1], in [18], in assay [19], in assay [2], in assay [16] and in assay [3] was “inactive” throughout. For the same compound, the Potency entry in assay [17], in assay [4], in [5], in [6], in assay [7] and in [8] was “inactive” in each case. In addition, the Potency entry in assay [9], in assay [10], in [11], in assay [20], in [12] and in [15] was “inactive” in each case.

For `OCCOCCOCCOCCOCCO`, the Potency entry in [1], in [18], in [19], in assay [2], in [16] and in [3] was “inactive” throughout. The Potency result in assay [17], in assay [4], in [5], in assay [6], in assay [7] and in [8] was “inactive” in each case. For the same compound, the Potency entry in assay [9], in [10], in assay [11], in [20], in assay [12] and in assay [13] was “inactive” each time. Also, the Potency result in assay [14] and in assay [15] was “inactive” throughout.

In the case of `CCCC[O][Al]([O]CCCC)[O]CCCC`, the Potency result in assay [1], in assay [18], in assay [19], in assay [2], in assay [16] and in assay [3] was “inactive” in each case. Further, the Potency result in assay [17], in assay [4], in assay [5], in [7], in assay [8] and in assay [9] was “inactive” in each case. Besides, the Potency result in assay [10], in assay [11], in assay [20], in assay [12], in assay [14] and in assay [15] was “inactive” throughout.

Regarding `OCCOCCN1CCN(C2=Nc3ccccc3Sc3ccccc32)CC1`, the Potency result in assay [1], in [18], in [19], in assay [2], in [16] and in assay [3] was “inactive” throughout. In addition, the Potency entry in [4], in assay [5], in assay [6], in [12], in assay [13] and in assay [14] was “inactive” throughout. In addition, the Potency result in assay [15] was “inactive”.

As for `CCCSc1ccc2nc(NC(=O)OC)[nH]c2c1`, the Potency result in [1], in assay [18], in assay [19], in assay [2], in [16] and in assay [17] was “inactive” throughout. Besides, the Potency result in assay [20], in assay [12], in assay [13], in assay [14] and in assay [15] was “inactive” throughout.

For `CC(C)(c1ccc(O)cc1)c1ccc(O)cc1`, the Potency result in [1], in [18], in assay [19], in [2], in assay [16] and in assay [3] was “inactive” each time. The Potency entry in assay [17], in [4], in assay [5], in [11], in assay [20] and in assay [12] was “inactive” in each case. Also, the Potency result in assay [14] and in assay [15] was “inactive” throughout.
